Data published in PubChem BioAssay.
Calls of active or inactive are those of the source.

Assays:
[1] = small molecules captured by biotinylated probe aFSTL3 – biochemical, small-molecule microarray, fluorescence 635/667, stem cell growth factor project, primary screen (AID 1064); details: higher = more signal;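 note: measures binding of the biotinylated anti-FSTL3 antibody to printed compounds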
[2] = binders from COS7 lysate, DM2A8 probe, primary screen, torsin A project, cell lysate, small-molecule microarray, fluorescence 635/667 (AID 1065); details: higher = more signal, COS7 lysate expressing mutant human TOR1A
[3] = small molecules captured by biotinylated probe aFGF2 – biochemical, small-molecule microarray, fluorescence 635/667, stem cell growth factor project, primary screen (AID 1067); details: higher = more signal;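 note: measures binding of biotinylated aFGF2 protein to printed compounds on slides; z-score merges feature fluorescence and signal-to-noise across triplicate slides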
[4] = small molecules captured by biotinylated probe aFGF10 – biochemical, small-molecule microarray, fluorescence 635/667, stem cell growth factor project, primary screen (AID 1071); details: higher = more signal;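 note: score merges 667 nm spot intensity and signal to noise from triplicate slides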
[5] = target: Neurogenic locus notch homolog protein 2 (Homo sapiens) (UniProt Q04721); test: small molecules binding Notch2 protein – biochemical, small-molecule microarray, 635 nm fluorescence, stem cell growth factors, primary screen (AID 1073); details: higher = more signal
[6] = target: Pro-neuregulin-1, membrane-bound isoform (Homo sapiens) (UniProt Q02297); test: small molecules binding neuregulin-1 protein – biochemical, small-molecule microarray, fluorescence 635/667, psychiatric disease protein project, primary screen (AID 1075); details: NRG1 binding, 635 nm fluorescence, higher = more signal;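 note: score combines 667 nm spot fluorescence with signal to noise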
[7] = system: Neuregulin-1 EGF-like domain; test: small molecules binding NRG1 EGF domain – biochemical, small-molecule microarray, 635 nm fluorescence, primary screen (AID 1081); details: higher = more signal;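 note: binding of the protein to compounds printed on small-molecule microarray slides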
[8] = FRG1 expression reporter modulators in myotubes – cell-based, C2C12 myotubes, firefly/Renilla luciferase, luminescence, FRG1 inhibition for FSHD, primary screen (AID 1084); details: FRG1 promoter luciferase, higher = more signal, called active from +8 up or from −8 down
[9] = small molecules captured by biotinylated probe aFST – biochemical, small-molecule microarray, fluorescence 635/667, stem cell growth factor project, primary screen (AID 1086); details: higher = more signal;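 note: score merges 667 nm fluorescence with signal-to-noise of each printed compound spot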
[10] = binders of probe aHhip on microarray, primary screen, stem cell growth factor project, biochemical, small-molecule microarray, fluorescence 635/667 (AID 1087); details: higher = more signal;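 note: score merges spot fluorescence at 667nm with spot signal to noise ratio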
[11] = system: PRMT1 (protein arginine N-methyltransferase 1); test: small molecules binding arginine methyltransferase PRMT1 – biochemical, small-molecule microarray, 635 nm fluorescence, primary screen (AID 1088); details: higher = more signal;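 note: binding of Prmt1 protein to compounds spotted on small-molecule microarray slides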
[12] = growth effects on S. cerevisiae YJM789 – YJM789 clinical isolate, OD600, 24 h, basal, primary screen (AID 1089); details: higher = more signal, called active from +8 up or from −8 down;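 note: growth of clinical yeast isolate S. cerevisiae YJM 789 seeded 1000 cells per well; test concentration not given here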
[13] = S. pombe growth modifiers, basal conditions – strain 972, OD600, 24 h, no modulator, primary screen (AID 1090);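 note: basal condition with compound alone and no growth modifier present; test concentration not given here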; details: S. pombe 972 growth, higher = more signal, called active from +8 up or from −8 down
[14] = budding yeast growth modifiers under rapamycin – strain BY4716, OD600, 96 h, primary screen (AID 1091); note: test concentration not given here; details: S. cerevisiae BY4716 + rapamycin, higher = more signal, called active from +8 up or from −8 down
[15] = target: Torsin-1A-interacting protein 2 (Homo sapiens) (UniProt Q8NFQ8); test: small molecules binding lysate-expressed LULL1 – cell lysate, human LULL1 lysate, 635/667 nm fluorescence, primary screen (AID 1092); details: small-molecule microarray, hLULL1 lysate binding, 635 nm fluorescence; higher = more signal;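 note: probe is lysate of COS7 cells overexpressing human LULL1; score merges per-feature 667 nm fluorescence with signal-to-noise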
[16] = optical density change of DRC41 E. coli – strain DRC41, OD650, 24 h, E. coli filamentation project, primary screen (AID 1093);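 note: MC1000 strain lacking acrAB efflux and sulA so SOS filamentation is blocked; test concentration not given here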; details: E. coli DRC41 growth, higher = more signal, called active from +8 up or from −8 down
[17] = probe aLefty2 binding to arrayed compounds – biochemical, biotinylated probe, 635/667 nm fluorescence, primary screen (AID 1094); details: small-molecule microarray, higher = more signal;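 note: score merges spot fluorescence near 667 nm with spot signal-to-noise ratio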
[18] = system: Noggin (protein binding on small-molecule microarray); test: small molecules binding Noggin protein – biochemical, 635/667 nm fluorescence, primary screen (AID 1095); details: 635 nm fluorescence, higher = more signal;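 note: score merges 667 nm feature fluorescence with signal to noise over triplicate slides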
[19] = target: Neurogenic locus notch homolog protein 3 (Homo sapiens) (UniProt Q9UM47); test: small molecules binding NOTCH3 protein – biochemical, 635/667 nm fluorescence, primary screen (AID 1096); details: small-molecule microarray, 635 nm fluorescence, higher = more signal
[20] = probe aEGFR binding to arrayed compounds – biochemical, biotinylated probe, 635/667 nm fluorescence, primary screen (AID 1097); details: small-molecule microarray, higher = more signal;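 note: probe is a biotinylated anti-EGFR antibody binding compounds printed on slides; score combines fluorescence near 667 nm and signal to noise of each spot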

Sequence of Neurogenic locus notch homolog protein 2 (Homo sapiens) (Q04721 whole entry, looked up, canonical isoform): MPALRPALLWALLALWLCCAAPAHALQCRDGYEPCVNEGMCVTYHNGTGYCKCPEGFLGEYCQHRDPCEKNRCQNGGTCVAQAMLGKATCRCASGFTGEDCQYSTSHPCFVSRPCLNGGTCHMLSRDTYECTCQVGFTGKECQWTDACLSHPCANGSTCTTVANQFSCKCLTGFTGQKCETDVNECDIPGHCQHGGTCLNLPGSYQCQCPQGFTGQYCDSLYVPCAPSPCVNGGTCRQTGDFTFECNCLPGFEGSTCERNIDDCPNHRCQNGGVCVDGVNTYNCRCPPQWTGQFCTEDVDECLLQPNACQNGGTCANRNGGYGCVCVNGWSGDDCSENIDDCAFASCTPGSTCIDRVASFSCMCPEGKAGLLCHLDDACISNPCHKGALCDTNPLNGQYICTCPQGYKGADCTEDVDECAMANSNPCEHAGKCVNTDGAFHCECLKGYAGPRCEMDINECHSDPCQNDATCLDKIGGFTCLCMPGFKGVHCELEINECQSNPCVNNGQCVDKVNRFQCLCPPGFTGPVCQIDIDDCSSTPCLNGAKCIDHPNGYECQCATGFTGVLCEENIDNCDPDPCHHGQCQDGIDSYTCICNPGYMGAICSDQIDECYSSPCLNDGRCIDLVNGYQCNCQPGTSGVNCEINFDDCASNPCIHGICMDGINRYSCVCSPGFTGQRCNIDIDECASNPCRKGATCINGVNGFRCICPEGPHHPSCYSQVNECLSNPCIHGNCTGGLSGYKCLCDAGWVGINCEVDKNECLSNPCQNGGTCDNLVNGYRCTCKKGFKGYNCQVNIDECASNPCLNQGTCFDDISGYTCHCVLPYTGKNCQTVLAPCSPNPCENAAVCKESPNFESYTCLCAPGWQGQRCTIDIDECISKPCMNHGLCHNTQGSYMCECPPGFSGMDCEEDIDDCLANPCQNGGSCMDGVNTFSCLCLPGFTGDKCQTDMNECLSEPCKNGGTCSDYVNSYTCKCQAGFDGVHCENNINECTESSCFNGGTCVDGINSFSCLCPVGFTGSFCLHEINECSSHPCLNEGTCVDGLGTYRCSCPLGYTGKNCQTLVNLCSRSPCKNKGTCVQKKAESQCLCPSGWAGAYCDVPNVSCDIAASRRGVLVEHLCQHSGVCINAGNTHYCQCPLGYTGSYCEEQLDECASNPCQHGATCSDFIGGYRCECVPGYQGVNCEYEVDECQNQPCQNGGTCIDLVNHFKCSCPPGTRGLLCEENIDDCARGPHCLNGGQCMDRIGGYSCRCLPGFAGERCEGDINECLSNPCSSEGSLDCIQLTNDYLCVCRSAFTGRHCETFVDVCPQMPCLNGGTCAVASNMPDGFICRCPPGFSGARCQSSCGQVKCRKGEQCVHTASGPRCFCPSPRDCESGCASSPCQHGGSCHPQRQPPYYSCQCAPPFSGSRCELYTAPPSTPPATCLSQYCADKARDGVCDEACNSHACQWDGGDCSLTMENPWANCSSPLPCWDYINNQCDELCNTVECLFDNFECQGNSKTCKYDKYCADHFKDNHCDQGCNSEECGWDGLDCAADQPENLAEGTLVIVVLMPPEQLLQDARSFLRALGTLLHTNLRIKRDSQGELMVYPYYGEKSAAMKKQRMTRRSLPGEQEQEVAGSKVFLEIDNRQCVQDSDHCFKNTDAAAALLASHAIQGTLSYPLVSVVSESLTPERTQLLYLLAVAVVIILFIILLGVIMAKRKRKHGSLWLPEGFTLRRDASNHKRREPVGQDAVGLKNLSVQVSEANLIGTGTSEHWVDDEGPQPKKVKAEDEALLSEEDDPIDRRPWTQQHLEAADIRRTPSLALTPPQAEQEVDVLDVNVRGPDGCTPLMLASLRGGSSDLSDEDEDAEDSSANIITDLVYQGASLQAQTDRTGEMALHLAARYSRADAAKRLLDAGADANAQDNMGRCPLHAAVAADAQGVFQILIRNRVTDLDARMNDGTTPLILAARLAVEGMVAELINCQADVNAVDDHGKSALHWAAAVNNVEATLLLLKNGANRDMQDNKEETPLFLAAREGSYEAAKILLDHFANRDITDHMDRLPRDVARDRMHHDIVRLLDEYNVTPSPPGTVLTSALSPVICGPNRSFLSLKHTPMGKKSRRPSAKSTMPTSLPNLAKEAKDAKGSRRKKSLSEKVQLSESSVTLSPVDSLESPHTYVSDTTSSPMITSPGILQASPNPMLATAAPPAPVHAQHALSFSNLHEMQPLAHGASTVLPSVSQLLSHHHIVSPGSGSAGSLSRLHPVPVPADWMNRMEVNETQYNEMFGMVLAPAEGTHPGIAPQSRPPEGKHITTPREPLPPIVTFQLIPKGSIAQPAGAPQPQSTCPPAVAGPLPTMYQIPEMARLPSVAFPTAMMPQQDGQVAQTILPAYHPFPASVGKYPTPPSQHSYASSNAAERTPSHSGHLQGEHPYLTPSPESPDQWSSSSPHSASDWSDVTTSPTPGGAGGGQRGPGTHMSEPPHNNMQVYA
Sequence of Pro-neuregulin-1, membrane-bound isoform (Homo sapiens) (Q02297 whole entry, looked up, the tested form may be a part, canonical isoform): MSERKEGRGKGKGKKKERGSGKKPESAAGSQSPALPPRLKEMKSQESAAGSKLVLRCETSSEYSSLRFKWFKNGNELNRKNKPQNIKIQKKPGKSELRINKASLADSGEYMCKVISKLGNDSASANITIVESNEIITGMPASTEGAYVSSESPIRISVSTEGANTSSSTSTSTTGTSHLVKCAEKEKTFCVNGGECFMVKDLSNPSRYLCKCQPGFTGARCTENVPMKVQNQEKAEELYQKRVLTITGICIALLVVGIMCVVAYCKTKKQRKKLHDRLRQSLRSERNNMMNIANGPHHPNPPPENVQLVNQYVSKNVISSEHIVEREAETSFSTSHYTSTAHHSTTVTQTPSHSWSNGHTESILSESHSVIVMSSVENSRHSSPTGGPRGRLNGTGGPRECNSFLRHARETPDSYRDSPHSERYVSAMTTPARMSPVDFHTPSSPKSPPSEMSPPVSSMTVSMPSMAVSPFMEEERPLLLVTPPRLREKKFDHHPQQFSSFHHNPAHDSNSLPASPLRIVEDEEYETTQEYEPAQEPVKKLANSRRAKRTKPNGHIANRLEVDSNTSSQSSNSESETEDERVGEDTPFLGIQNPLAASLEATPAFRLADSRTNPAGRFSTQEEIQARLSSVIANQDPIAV
Sequence of Torsin-1A-interacting protein 2 (Homo sapiens) (Q8NFQ8 whole entry, looked up): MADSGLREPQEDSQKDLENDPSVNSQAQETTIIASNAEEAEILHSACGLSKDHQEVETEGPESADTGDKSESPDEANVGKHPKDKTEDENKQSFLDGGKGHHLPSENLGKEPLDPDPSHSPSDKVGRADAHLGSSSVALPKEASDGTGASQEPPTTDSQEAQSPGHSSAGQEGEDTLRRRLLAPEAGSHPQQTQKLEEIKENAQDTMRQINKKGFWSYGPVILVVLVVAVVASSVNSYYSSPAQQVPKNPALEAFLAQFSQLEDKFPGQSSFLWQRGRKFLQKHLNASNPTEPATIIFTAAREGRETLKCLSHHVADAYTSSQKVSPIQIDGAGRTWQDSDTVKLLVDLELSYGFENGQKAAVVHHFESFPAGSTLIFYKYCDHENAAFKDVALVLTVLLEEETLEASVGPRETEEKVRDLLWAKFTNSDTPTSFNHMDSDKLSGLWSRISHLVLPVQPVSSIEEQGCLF

Row | SMILES | composite z-score [1] | composite z-score [2] | composite z-score [3] | composite z-score [4] | composite z-score [5] | composite z-score [6] | composite z-score [7] | z-score [8] | composite z-score [9] | composite z-score [10] | composite z-score [11] | z-score [12] | z-score [13] | z-score [14] | composite z-score [15] | z-score [16] | composite z-score [17] | composite z-score [18] | composite z-score [19] | composite z-score [20]
1 | CN1C=C(C(=O)OCCS(C)(=O)=O)C(C(=O)OCCS(C)(=O)=O)=CC(CCCO)=CC1C1CC1 (stereo not given) | -0.135 | 0.0461 | -0.128 | 0.427 | 0.213 | 1.04 | 1.25 | -0.483 (inactive) | -0.0228 | -0.0618 | 0.0371 | -0.298 (inactive) | -0.0029 (inactive) | -0.692 (inactive) | 0.826 | 0.731 (inactive) | -0.145 | 0.332 | 0.574 | -0.068
2 | CCOC(=O)C[C@H]1[C@H](OC(=O)c2ccccc2-c2ccccc2)[C@@H](NC(=O)c2ccc3ccccc3c2)c2cc(OCCCO)ccc2N1C(=O)c1ccc2ccccc2n1 | -0.279 | 0.353 | -0.08 | 0.443 | 0.135 | 0.0753 | 0.545 | 0.122 (inactive) | 0.484 | -0.0373 | 0.389 | 0.47 (inactive) | 0.623 (inactive) | 0.136 (inactive) | 0.998 | -0.263 (inactive) | -0.102 | 0.526 | 0.818 | -0.111
3 | COC(=O)[C@@]1(Cc2ccccc2)[C@H]2c3cc(C(=O)N(C)C)n(Cc4c(-c5ccccc5)noc4C)c3C[C@H]2CN1C(=O)c1ccccc1 | 0.948 | -0.287 | 0.308 | 0.346 | 1.66 | 1.81 | 1.24 | 1.6 (inactive) | 1.41 | 0.162 | -0.248 | 0.315 (inactive) | 0.555 (inactive) | 2.84 (inactive) | 2.7 | -1.07 (inactive) | 0.531 | -0.452 | 0.303 | 0.235
4 | O=C1O[C@H](c2ccccc2)[C@H](c2ccccc2)N2[C@H]1[C@@H](C(=O)N1CCN(c3ncccn3)CC1)[C@]1(C(=O)Nc3ccccc31)[C@H]2c1ccc(OCCO)cc1 | -0.371 | 0.0417 | -0.106 | 0.309 | 1.18 | 0.0248 | 1.31 | 1.03 (inactive) | 0.348 | 0.34 | 1.56 | 2.72 (inactive) | 0.573 (inactive) | 4.75 (inactive) | 2.35 | 2.9 (inactive) | -0.037 | 1.88 | 1.1 | -0.0763
5 | CC(C)c1ccc(NN2C(C(O)c3ccc(N(C)C)cc3)C=CC3C(=O)N(c4ccccc4)C(=O)C32)cc1 (stereo not given) | -0.145 | 1.43 | 0.0485 | 0.405 | 1.5 | 1.88 | 1.12 | 2.3 (inactive) | 1.46 | -0.166 | 1.56 | 0.372 (inactive) | 1.26 (inactive) | 0.197 (inactive) | 3.34 | -0.158 (inactive) | 0.188 | 0.109 | 1.03 | -0.027
6 | NCCCCCNC(=O)[C@H]1C[C@H]2C(=O)NCC(=O)N2[C@H]1c1cccc(OCCO)c1 | 0.257 | 0.759 | -0.0337 | -0.0838 | 0.709 | 1.17 | 1.43 | 1.11 (inactive) | 0.95 | 0.165 | 1.31 | -0.155 (inactive) | -1.02 (inactive) | -0.189 (inactive) | 2.34 | 0.946 (inactive) | -0.0766 | 1.33 | 0.6 | 0.0311
7 | COCCOC(=O)N1C(=O)[C@@]2(c3cc(C#CC4=CCCCC4)ccc31)[C@H](C(=O)N1CCc3cc(OC)c(OC)cc3C1)[C@H]1C(=O)O[C@H](c3ccccc3)[C@H](c3ccccc3)N1[C@@H]2c1ccccc1OCCO | 0.243 | 0.0781 | -0.0867 | -0.205 | 0.138 | -0.442 | 1.06 | 0.801 (inactive) | 0.186 | -0.0645 | 1.01 | 1.51 (inactive) | 1.35 (inactive) | 2.78 (inactive) | 1.97 | 0.982 (inactive) | 0.0906 | 1.16 | 1.09 | 0.0238
8 | CC(C)c1ccc(NN2C(C(O)c3c(F)cccc3Cl)C=CC3C(=O)N(c4ccccc4)C(=O)C32)cc1 (stereo not given) | 1.07 | 0.177 | 0.0923 | 0.653 | 1.52 | 1.31 | 0.973 | 2.73 (inactive) | 1.68 | -0.139 | 1.48 | 0.808 (inactive) | 1.83 (inactive) | 1.63 (inactive) | 3 | -2.2 (inactive) | 0.545 | -0.041 | 1.07 | 0.431
9 | COCCOC(=O)N1C(=O)[C@@]2(c3cc(C#CCCO)ccc31)[C@H](C(=O)NC[C@H](O)c1ccccc1)[C@H]1C(=O)O[C@H](c3ccccc3)[C@H](c3ccccc3)N1[C@@H]2c1ccc(O)cc1 | -0.221 | 0.464 | -0.0058 | 0.627 | 0.026 | 1.48 | 1.21 | -1.04 (inactive) | 0.0399 | -0.134 | 0.66 | 1.22 (inactive) | 0.572 (inactive) | 1.68 (inactive) | 2.35 | 0.856 (inactive) | -0.0862 | 1.7 | 0.459 | -0.137
10 | COC(=O)[C@@]1(Cc2ccc(OC)cc2)[C@H]2c3cc(C(=O)N4CCCC4)n(Cc4cc(F)cc5c4OCOC5)c3C[C@H]2CN1C(=O)c1ccccc1 | 0.152 | -0.0429 | 0.275 | 0.535 | 1.74 | 2.29 | 1.28 | 1.61 (inactive) | 0.83 | 1.14 | -0.829 | -0.0795 (inactive) | -0.87 (inactive) | 0 (inactive) | 3.27 | -1.28 (inactive) | 0.499 | -0.307 | 0.77 | 0.241
